ChEMBL document CHEMBL3433997, “St. Jude Leishmania screening dataset” (2016)

Experiments:
Format in all cases: functional
[1] = target: Solute carrier family 2, facilitated glucose transporter member 1 (Homo sapiens) (UniProt P11166); experiment: ST_JUDE_LEISH: Cytotoxicity at 2uM final concentration against transgenic Leishmania Mexicana promastigotes LmGLUT1 that are glucose transport deficient and complemented with the human glucose transporter GLUT1. Activity is measured by DNA content using SYBR green in vitro
Solute carrier family 2, facilitated glucose transporter member 1 (Homo sapiens), sequence (P11166 whole entry): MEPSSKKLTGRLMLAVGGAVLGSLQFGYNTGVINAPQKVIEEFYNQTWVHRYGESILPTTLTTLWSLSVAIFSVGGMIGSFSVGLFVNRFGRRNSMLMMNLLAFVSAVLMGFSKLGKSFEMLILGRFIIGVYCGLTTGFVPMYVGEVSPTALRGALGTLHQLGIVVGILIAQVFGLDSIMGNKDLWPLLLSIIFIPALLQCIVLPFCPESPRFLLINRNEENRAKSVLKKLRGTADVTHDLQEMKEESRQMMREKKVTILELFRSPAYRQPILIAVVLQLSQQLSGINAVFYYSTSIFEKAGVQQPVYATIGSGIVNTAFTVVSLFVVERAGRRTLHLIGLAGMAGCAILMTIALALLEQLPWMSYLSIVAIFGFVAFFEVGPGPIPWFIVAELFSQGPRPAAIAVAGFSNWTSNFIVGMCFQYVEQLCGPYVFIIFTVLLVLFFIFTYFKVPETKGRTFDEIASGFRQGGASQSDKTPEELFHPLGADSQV

[2] = target: Hexose transporter 1 (Plasmodium falciparum) (UniProt O97467); experiment: ST_JUDE_LEISH: Cytotoxicity at 2uM final concentration against transgenic Leishmania Mexicana promastigotes LmPfHT that are glucose transport deficient and complemented with the Plasmodium falciparum hexose transporter. Activity is measured by DNA content using SYBR green in vitro
[3] = target: Glucose transporter (Leishmania mexicana) (UniProt O61059); experiment: ST_JUDE_LEISH: Cytotoxicity at 2uM final concentration against transgenic Leishmania Mexicana promastigotes LmGT2 that are glucose transport deficient and complemented with the L. Mexicana glucose transporter 2. Activity is measured by DNA content using SYBR green in vitro

Row | Compound | inhibition [1] [%] | inhibition [2] [%] | inhibition [3] [%]
1 | CC(O)C1CCCCN1C(=O)c1cccc(-c2ccc(-c3nc4cc(F)ccc4[nH]3)cc2)c1 (centres undefined) | 2.72 | 5.12 | 4.37
2 | O=C(/C=C/c1ccc(Cl)c(Cl)c1)NCCCCCN1CC[C@H](NC(=O)c2sc3ccccc3c2Cl)C1 | 5.64 | 3.45 | -1.69
3 | CC1(C)NC(N)=NC(=N)N1OCCCCOc1ccc(Cl)cc1C1CCCCC1 | 18 | 26.4 | 11.5
4 | Fc1ccc(CNc2ccc3ncc(-c4cccnc4)n3n2)cc1 | 2.61 | 2.21 | 0.67
5 | COc1cccc(Nc2nccc(NCC(O)c3cccc(C(F)(F)F)c3)n2)c1 (centres undefined) | 4.86 | 5.48 | 1.78
6 | O=C(Nc1ccc(OC2CCN(Cc3ccco3)CC2)c(Cl)c1)c1ccc2ncccc2c1 | 4.38 | 2.97 | 2.34
7 | CCOc1c(N2CCN(CCCCNC(=O)c3ccc(NC(=O)c4ccc(Cl)cc4)cc3)CC2)ccc2ccccc12 | 0.72 | 0.48 | 0.9
8 | OCC(c1ccccc1)n1c(COc2ccc(Cl)cc2)nc2c(OCCCN3CCCCC3)cccc21 (centres undefined) | 12.9 | 9.11 | 6.47
9 | Clc1ccc(Cc2nc3ccccc3[nH]2)cc1Cl | 4.81 | 4.08 | 4.23
10 | COc1ccc2c(NCCc3ccccc3)cc(-c3ccccc3)nc2c1 | 9.93 | 10.8 | 4.05
11 | O=C(Nc1cccc([N+](=O)[O-])c1)Nc1ccc(Cl)c(C(F)(F)F)c1 | -1.69 | 1.56 | 0.73
12 | O=C(NCC1CN(Cc2ccc(N3CCCC3)o2)CCCO1)c1ccc2c(c1)OCO2 (centres undefined) | -0.31 | 0.65 | 2.95
13 | CC(CN(C)C)C(=O)Nc1ccc(-c2cccc(-c3nc4cc(C(F)(F)F)ccc4[nH]3)c2)cc1 (centres undefined) | 1.9 | 1.89 | -2.14
14 | COc1ccc(CNCc2cccc(-c3cccc(-c4nc5ccccc5[nH]4)c3)c2)cc1 | 7.86 | 4.28 | 3.04
15 | c1ccc(-c2cc3cccc(-c4nc5cnccc5[nH]4)c3o2)cc1 | 10.8 | 11.5 | 10.6
16 | CCCCCCCCN1CCN(CCCCCCNc2c3ccccc3nc3ccccc23)CC1 | 55.5 | 28.6 | 61.1
17 | Cc1ccc2c(Cl)c(C(=O)N3CCCc4ccccc43)sc2c1 | 5.28 | 3.86 | 3.16

Row | Compound | inhibition [1] [%] | inhibition [2] [%] | inhibition [3] [%]
18 | O=C(NC1CCN(CCCOc2ccnc3cc(Cl)ccc23)C1)c1ccc(Br)cc1 (centres undefined) | 9.74 | 7.84 | 7.14
19 | Cc1onc(-c2ccc(Cl)cc2)c1-c1ccnn1S(=O)(=O)c1ccc(Cl)cc1 | -0.16 | 4.29 | 1.91
20 | CC(C)NCc1ccc(-c2cccc(NC(=O)c3ccc(Cl)cc3)c2)cc1 | 8.23 | 6.77 | 7.51
21 | CCOC(=O)c1ccc(NC(=O)N[C@@H](Cc2ccccc2)C(=O)NC2CCN(Cc3ccc(O)c(OC)c3)C2)cc1 (some centres undefined) | -2.58 | -1.29 | 3.01
22 | CC(CN(C)C)C(=O)Nc1cccc(-c2cccc(-c3nc4cc(F)ccc4[nH]3)c2)c1 (centres undefined) | -2.1 | -1.06 | -3.91
23 | COc1cc(Cc2cnc(N)nc2N)cc(OCc2cccc(C(=O)O)c2)c1OC | -0.05 | -2 | 1.03
24 | CCCC(C(=O)OCCNC)(c1ccccc1)c1ccccc1 | 1.4 | 0.51 | 0.81
25 | CC(=O)N/N=C/[C@H](CCc1ccccc1)NC(=O)[C@H](CC(C)C)NC(=O)c1ccc(OCCN2CCOCC2)cc1 | 2.92 | 6.88 | 3.05
26 | COc1ccc(Cn2c(=O)[nH]c3cc(C(=O)NC4CCN(Cc5ccccc5)CC4)ccc3c2=O)cc1 | 2.2 | 0.63 | 2.59
27 | COc1ccccc1NC(=O)Nc1cccc(-c2ccc(-c3nc4cccc(C)c4[nH]3)s2)c1 | 3.95 | 6.34 | 3.94
28 | O=C(N[C@H]1CCN(CCc2ccc(O[C@H]3CCNC3)c(Br)c2)C1)c1ccc(Cl)c(Cl)c1 | 0.91 | 3 | 1.43
29 | CCCc1ccc(S(=O)(=O)NC2CCN(c3ccnc(Nc4ccc(OC)cc4)n3)C2)cc1 (centres undefined) | 8.11 | 9.89 | 9.64
30 | NS(=O)(=O)c1ccc(CNc2ccc3ncc(-c4ccc(OC(F)(F)F)cc4)n3n2)cc1 | 4.71 | 4.62 | 4.53
31 | Cc1ccccc1C1CCN(C2CCC(NC(=O)/C=C/c3ccccc3C(F)(F)F)CC2)CC1 (centres undefined) | 3.47 | -0.14 | 4.39
32 | CN1CCN(c2ccnc3ccc(NC(=O)Nc4ccc5ccccc5c4)cc23)CC1 | 2.79 | 1.63 | 2.8
33 | c1ccc(-c2ccc(CNCCCNc3nc4ccccc4[nH]3)cc2)cc1 | 4.26 | 9.56 | 6.92
